# Where “and” joins values, the source holds several entries; their conditions need not be identical. Equal entries are not always repeated. Records with an inconclusive call do not appear. Entries that show only a call come without a potency. Calls of active or inactive are those of the source. Unless noted, calls follow the shape of the dose curve; as a rule, active = well fitted curve in the direction sought with a large enough effect; inconclusive = small, poorly fitted or top-dose-only effect, or another doubt; inactive = no such curve, though single readings can be large; an effect the other way counts as inactive or inconclusive.
# Legend:
# [1] = target: Cytochrome P450 2D6 (Homo sapiens) (UniProt P10635); test: Cytochrome P450 family 2 subfamily D member 6 (CYP2D6) small molecule antagonists: luciferase biochemical (cell-free) qHTS assay (AID 1645840; active = well fitted curve in the direction sought with a large enough effect in the repeat runs; an effect the other way counts as inactive or inconclusive; also: nearly all actives have a fitted effect of over 55% in size; also: potency is read from the fitted curve at half-maximal effect)
# Procedure, shortened: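 P450-Glo luminescent screen: recombinant CYP2D6 enzyme–proluciferin substrate mix preincubated with compound 10 min at room temperature, then NADPH regeneration added for 1 h at room temperature. Detection reagent added for 20 min; luciferin light read as relative luminescence units.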
# [2] = target: Cytochrome P450 2C9 (Homo sapiens) (UniProt P11712); test: Cytochrome P450 family 2 subfamily C member 9 (CYP2C9) small molecule antagonists: luciferase biochemical (cell-free) qHTS assay (AID 1645842; active = well fitted curve in the direction sought with a large enough effect in the repeat runs; an effect the other way counts as inactive or inconclusive; also: nearly all actives have a fitted effect of over 55% in size; also: potency is read from the fitted curve at half-maximal effect)
# Procedure, shortened: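 Luminescence, after 20 min with luciferin detection reagent, reflected CYP2C9 turnover during a 1 h NADPH-driven reaction at 37C. Enzyme-substrate mix contained 0.4% bovine serum albumin and was preincubated with compound 10 min at room temperature.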
# [3] = target: Glutathione peroxidase 1 (Homo sapiens) (UniProt P07203); test: Primary qHTS Assay for Inhibitors of Recombinant Selenoprotein Glutathione Peroxidase 1 (GPX1) (AID 1845191); also: nearly all actives have a fitted effect of over 65% in size
# Procedure, shortened: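 Recombinant GPX1 (10 nM final) was preincubated with compound for 30 min at room temperature, then reacted with 1 mM GSH, 0.5 mM CHP, 0.5 mM NADPH and 100 nM glutathione reductase; NADPH fluorescence (340/450 nm) was read at 0 and 15 min.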
# [4] = target: Cytochrome P450 3A4 (Homo sapiens) (UniProt P08684); test: Cytochrome P450 family 3 subfamily A member 4 (CYP3A4) small molecule antagonists: luciferase qHTS assay (AID 1645841; active = well fitted curve in the direction sought with a large enough effect in the repeat runs; an effect the other way counts as inactive or inconclusive; also: nearly all actives have a fitted effect of over 45% in size)
# Procedure, shortened: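 P450-Glo CYP3A4 enzyme with proluciferin substrate was preincubated with DMSO-dissolved compounds for 10 min at room temperature. NADPH regeneration solution started a 1 h reaction. Detection reagent stopped it, and luminescence was read after 20 min.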
# [5] = Primary qHTS for inhibitors of nuclear receptor binding SET domain protein 2 (NSD2) in an isogenic RCH-ACV NSD2 p.E1099K mutant (9B) (AID 1645876); also: nearly all actives have a fitted effect of over 70% in size
# [6] = Primary qHTS for inhibitors of nuclear receptor binding SET domain protein 2 (NSD2) in an RCH-ACV wild type WT cells (2C) (AID 1645877); also: nearly all actives have a fitted effect of over 70% in size
# [7] = target: Rap guanine nucleotide exchange factor 3 (Homo sapiens) (UniProt O95398); test: Confirmatory qHTS for agonist of cAMP-regulated guanine nucleotide exchange factor 3 (EPAC1) (AID 1645881);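 also: EPAC1 catalysed release of BODIPY-GDP from Rap1B seen as fluorescence loss; nearly all actives have a fitted effect of over 75% in size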
# [8] = target: Rap guanine nucleotide exchange factor 4 (Homo sapiens) (UniProt Q8WZA2); test: Confirmatory qHTS for agonist of cAMP-regulated guanine nucleotide exchange factor 4 (EPAC2) (AID 1645884);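 also: nucleotide exchange releases bodipy-GDP from Rap1 and this lowers its fluorescence; nearly all actives have a fitted effect of over 65% in size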
# [9] = target: Rap guanine nucleotide exchange factor 4 (Homo sapiens) (UniProt Q8WZA2); test: Confirmatory qHTS for antagonist of cAMP-regulated guanine nucleotide exchange factor 4 (EPAC2) (AID 1645885); also: potency is read from the fitted curve at half-maximal effect; nearly all actives have a fitted effect of over 25% in size
# [10] = target: Rap guanine nucleotide exchange factor 3 (Homo sapiens) (UniProt O95398); test: Confirmatory qHTS for antagonist of cAMP-regulated guanine nucleotide exchange factor 3 (EPAC1) (AID 1645880); also: nearly all actives have a fitted effect of over 55% in size
# Procedure, shortened: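 Nucleotide exchange uses 100 nM EPAC1, 250 nM RAP1B-BODIPY-GDP and 50 uM GDP, with compounds in a concentration-titration series. After 5 min at room temperature, fluorescence (480 nm ex/540 nm em) is read every 5 min for 30 min. Data are normalized to control ATA and DMSO.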
# Cytochrome P450 2D6 (Homo sapiens), sequence (P10635 whole entry, looked up): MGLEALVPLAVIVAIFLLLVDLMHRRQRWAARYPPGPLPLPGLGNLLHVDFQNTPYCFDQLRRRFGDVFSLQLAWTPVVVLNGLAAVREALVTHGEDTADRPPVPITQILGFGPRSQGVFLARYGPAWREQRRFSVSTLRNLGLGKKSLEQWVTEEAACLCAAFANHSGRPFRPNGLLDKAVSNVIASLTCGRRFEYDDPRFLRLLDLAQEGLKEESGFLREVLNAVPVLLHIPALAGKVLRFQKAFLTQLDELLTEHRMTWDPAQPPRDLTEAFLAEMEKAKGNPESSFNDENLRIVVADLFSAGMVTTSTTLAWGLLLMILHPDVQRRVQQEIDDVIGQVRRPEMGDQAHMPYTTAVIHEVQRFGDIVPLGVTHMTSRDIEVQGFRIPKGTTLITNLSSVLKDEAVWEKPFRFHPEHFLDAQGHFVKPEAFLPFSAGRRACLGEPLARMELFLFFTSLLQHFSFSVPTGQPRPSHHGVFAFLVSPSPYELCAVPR
# Cytochrome P450 2C9 (Homo sapiens), sequence (P11712 whole entry, looked up): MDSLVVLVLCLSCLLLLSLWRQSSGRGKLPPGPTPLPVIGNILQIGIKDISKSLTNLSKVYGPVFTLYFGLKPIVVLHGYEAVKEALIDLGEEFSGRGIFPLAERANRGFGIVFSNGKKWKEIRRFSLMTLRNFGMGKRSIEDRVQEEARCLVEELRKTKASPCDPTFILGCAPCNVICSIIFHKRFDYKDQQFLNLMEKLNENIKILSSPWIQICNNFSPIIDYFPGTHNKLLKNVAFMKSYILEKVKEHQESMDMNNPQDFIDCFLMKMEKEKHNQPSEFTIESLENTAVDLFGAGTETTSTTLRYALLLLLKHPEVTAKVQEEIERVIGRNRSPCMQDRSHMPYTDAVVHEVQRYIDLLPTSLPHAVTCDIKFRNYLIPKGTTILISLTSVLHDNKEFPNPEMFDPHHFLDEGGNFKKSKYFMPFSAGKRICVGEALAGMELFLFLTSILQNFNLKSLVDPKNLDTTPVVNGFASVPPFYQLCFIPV
# Rap guanine nucleotide exchange factor 4 (Homo sapiens), sequence (Q8WZA2 whole entry, looked up): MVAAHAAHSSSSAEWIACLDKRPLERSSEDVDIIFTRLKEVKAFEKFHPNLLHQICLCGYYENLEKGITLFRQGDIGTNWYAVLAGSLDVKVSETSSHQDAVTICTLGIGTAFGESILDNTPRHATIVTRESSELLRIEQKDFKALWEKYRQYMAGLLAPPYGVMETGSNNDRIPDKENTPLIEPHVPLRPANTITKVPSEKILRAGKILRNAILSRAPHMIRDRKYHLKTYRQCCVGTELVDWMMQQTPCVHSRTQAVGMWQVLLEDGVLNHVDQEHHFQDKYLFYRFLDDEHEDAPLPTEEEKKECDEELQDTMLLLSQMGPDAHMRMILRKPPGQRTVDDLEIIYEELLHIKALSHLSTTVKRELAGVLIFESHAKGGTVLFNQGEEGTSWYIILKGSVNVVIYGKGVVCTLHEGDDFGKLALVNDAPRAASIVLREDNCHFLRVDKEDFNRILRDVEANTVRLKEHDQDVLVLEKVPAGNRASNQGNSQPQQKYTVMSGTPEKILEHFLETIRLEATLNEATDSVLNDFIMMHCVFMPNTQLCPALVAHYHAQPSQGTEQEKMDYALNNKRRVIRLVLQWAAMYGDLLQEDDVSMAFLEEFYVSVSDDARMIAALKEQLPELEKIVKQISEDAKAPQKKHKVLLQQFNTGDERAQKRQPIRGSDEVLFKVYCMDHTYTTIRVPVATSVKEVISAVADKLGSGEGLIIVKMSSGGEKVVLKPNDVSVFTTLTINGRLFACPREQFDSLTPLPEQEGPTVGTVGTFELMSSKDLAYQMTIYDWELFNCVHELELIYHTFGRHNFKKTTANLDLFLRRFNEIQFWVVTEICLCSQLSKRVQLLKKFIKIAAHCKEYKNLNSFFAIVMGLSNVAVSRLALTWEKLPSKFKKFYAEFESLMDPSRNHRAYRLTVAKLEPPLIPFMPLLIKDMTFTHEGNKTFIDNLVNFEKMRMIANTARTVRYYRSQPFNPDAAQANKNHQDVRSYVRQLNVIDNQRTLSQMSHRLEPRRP
# Rap guanine nucleotide exchange factor 3 (Homo sapiens), sequence (O95398 whole entry, looked up): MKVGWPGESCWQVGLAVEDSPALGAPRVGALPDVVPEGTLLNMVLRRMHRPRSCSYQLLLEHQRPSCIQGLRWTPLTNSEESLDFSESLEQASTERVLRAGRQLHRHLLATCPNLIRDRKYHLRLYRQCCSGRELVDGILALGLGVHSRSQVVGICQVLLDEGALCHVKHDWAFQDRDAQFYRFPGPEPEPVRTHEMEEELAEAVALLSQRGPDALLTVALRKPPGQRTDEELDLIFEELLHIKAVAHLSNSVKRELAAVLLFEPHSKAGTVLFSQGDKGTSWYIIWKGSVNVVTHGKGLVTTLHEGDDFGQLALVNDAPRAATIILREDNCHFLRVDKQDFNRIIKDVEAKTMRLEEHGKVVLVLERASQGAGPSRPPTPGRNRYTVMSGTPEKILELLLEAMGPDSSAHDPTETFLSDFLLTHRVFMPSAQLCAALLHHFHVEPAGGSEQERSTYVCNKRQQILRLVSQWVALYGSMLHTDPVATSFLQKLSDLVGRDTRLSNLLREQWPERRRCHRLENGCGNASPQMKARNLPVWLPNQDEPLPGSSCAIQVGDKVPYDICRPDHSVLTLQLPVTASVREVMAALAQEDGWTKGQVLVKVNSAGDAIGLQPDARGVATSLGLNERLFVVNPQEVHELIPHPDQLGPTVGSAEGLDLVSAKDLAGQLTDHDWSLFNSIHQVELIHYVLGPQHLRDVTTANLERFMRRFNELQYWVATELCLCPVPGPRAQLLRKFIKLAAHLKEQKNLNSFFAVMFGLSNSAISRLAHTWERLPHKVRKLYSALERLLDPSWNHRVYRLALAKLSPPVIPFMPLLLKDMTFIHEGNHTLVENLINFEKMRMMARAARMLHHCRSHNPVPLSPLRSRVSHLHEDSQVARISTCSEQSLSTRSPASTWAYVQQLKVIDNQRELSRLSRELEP
# Glutathione peroxidase 1 (Homo sapiens), sequence (P07203 whole entry, looked up): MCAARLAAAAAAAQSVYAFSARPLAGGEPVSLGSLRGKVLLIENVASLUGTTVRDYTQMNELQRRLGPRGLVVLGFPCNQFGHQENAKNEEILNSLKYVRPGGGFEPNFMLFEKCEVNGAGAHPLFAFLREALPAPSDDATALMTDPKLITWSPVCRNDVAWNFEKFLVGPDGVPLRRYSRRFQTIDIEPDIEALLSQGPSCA
# Cytochrome P450 3A4 (Homo sapiens), sequence (P08684 whole entry, looked up): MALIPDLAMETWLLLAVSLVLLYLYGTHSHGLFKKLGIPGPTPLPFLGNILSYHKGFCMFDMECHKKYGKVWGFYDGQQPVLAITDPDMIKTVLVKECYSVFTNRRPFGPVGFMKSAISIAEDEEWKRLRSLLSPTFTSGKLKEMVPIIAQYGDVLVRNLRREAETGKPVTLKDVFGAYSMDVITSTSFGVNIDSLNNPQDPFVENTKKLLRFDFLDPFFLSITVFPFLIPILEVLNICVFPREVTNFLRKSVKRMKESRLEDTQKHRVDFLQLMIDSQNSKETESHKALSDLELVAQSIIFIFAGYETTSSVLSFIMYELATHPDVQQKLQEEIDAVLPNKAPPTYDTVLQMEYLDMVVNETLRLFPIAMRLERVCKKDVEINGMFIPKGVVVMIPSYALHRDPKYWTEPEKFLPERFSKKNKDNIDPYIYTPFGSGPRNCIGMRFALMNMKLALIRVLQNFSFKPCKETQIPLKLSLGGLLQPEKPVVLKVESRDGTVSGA
compound,measurement,setting,value
CCN1CCCC(OC(=O)C(c2ccccc2)c2ccccc2)C1 (configuration not stated),Potency,[1],1380 nM (active)
same,Potency,[2],inactive
same,Potency,[3],inactive
NC(=O)C1(N2CCCCC2)CCN(CCCC(=O)c2ccc(F)cc2)CC1,Potency,[4],inactive
same,Potency,[2],inactive
same,Potency,[5],inactive
same,Potency,[6],inactive
same,Potency,[3],inactive
COC(=O)C(c1ccccc1Cl)N1CCc2sccc2C1 (configuration not stated),Potency,[1],17400 nM (active)
same,Potency,[5],inactive
same,Potency,[6],inactive
same,Potency,[3],inactive
CO[C@H]1C=CO[C@@]2(C)Oc3c(C)c(O)c4c(O)c(c(/C=N/N5CCN(C)CC5)c(O)c4c3C2=O)NC(=O)/C(C)=C\C=C[C@H](C)[C@H](O)[C@@H](C)[C@@H](O)[C@@H](C)[C@H](OC(C)=O)[C@@H]1C,Potency,[1],inactive
same,outcome,[7],inactive
same,outcome,[8],inactive
same,Potency,[9],44100 nM (active)
same,Potency,[3],inactive
C#C[C@]1(OC(C)=O)CC[C@H]2[C@@H]3CCC4=C/C(=N/O)CC[C@@H]4[C@H]3CC[C@@]21CC,Potency,[1],2680 nM (active)
same,Potency,[2],952 nM (active) and 7.76 µM (active)
same,Potency,[3],inactive
N#C/C(=C1\SCC(c2ccccc2Cl)S1)n1ccnc1 (configuration not stated),Potency,[1],275 nM (active)
same,Potency,[2],1.55 µM (active)
same,Potency,[3],inactive
O=C(NC1CCN(CCc2c[nH]c3ccccc23)CC1)c1ccccc1,Potency,[1],1230 nM (active)
same,Potency,[2],inactive
same,Potency,[3],inactive
COc1cc(N)c(Cl)cc1C(=O)NC1CCN(Cc2ccccc2)CC1,Potency,[1],21.9 nM (active)
same,Potency,[2],inactive
same,Potency,[3],inactive
CC1(C)OC[C@@H]2O[C@@]3(C(=O)O)OC(C)(C)O[C@H]3[C@@H]2O1,Potency,[4],inactive
same,Potency,[2],inactive
COc1ccc(C(=O)c2ccccc2)c(O)c1,Potency,[1],inactive
same,Potency,[10],inactive
same,outcome,[7],inactive
same,outcome,[8],inactive
same,Potency,[9],31200 nM (active)
same,Potency,[3],inactive

# Source: PubChem BioAssay (NCATS)
